# According to PubChem BioAssay (NCATS):
# Inconclusive results are not listed. Entries that show only a call come without a potency. Activity calls are given as the source filed them. The call rests on the fitted dose curve; in most records, active means well fitted curve in the direction sought with a large enough effect; inconclusive means small, poorly fitted or top-dose-only effect, or another doubt; inactive means no such curve, though single readings can be large; an effect the other way counts as inactive or inconclusive.
# Assays:
# [1] = Vero cells viability qHTS for Zika virus inhibitors (AID 1347167); further: potency means the concentration at half of the fitted maximal effect
# In short: (§1)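 Cells seeded at 2.5 x 10^5 cells/mL in DMEM with 4% FBS and attached overnight at 37 degrees C, then exposed to compound for 24 to 48 hours. Viability read as ATP content by CellTiter Glo luminescence.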
# [2] = HepG2 cells viability qHTS for Zika virus inhibitors (AID 1347168)
# In short: as §1
# [3] = OV-KATE Cancer Cell Toxicity qHTS against the NCATS CANVASS Library (AID 1347345)
# In short: (§2)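 Viability was assessed by adding CellTiter-Glo reagent to treated cultures and reading luminescence after 15min at room temperature. Treatment lasted 72 h at 37 degrees C/5% CO2, using an 11-point series on 1000 cells/well.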
# [4] = HPAF-II Cancer Cell Toxicity qHTS against the NCATS CANVASS Library (AID 1347346); further: nearly all actives have a fitted effect of over 55% in size
# In short: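 Luminescence from CellTiter-Glo, added after 72 h compound exposure and a 15 min room-temperature incubation, served as the viability readout. HPAF-II cells (1000/well) received an 11-point concentration series.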
# [5] = UWB1.289 Cancer Cell Toxicity qHTS against the NCATS CANVASS Library (AID 1347347); further: nearly all actives have a fitted effect of over 60% in size
# In short: as §2
# [6] = OV-SAHO Cancer Cell Toxicity qHTS against the NCATS CANVASS Library (AID 1347348); further: nearly all actives have a fitted effect of over 55% in size
# In short: as §2
# [7] = Panc-1005 Cancer Cell Toxicity qHTS against the NCATS CANVASS Library (AID 1347349); further: nearly all actives have a fitted effect of over 60% in size
# In short: as §2
# [8] = U-118MG Cancer Cell Toxicity qHTS against the NCATS CANVASS Library (AID 1347351)
# In short: as §2
# [9] = UWB1.289-WTBRCA1 Cancer Cell Toxicity qHTS against the NCATS CANVASS Library (AID 1347354); conditions: UWB1.289-WTBRCA1 viability, CellTiter-Glo luminescence, 72 h; at 76 µM (top of the series)
# In short: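 Luminescent ATP read-out (CellTiter-Glo, 15min at room temperature) measures survival after cells face an 11-point compound series for 72 hours at 37 degrees C/5% CO2.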
# [10] = Tertiary RLuc qRT-PCR qHTS assay for Zika virus inhibitors (AID 1347169); further: nearly all actives have a fitted effect of over 55% in size; further: potency means the concentration at half of the fitted maximal effect
# From the text: Avindra Nath, Ph.D., National Institute of Neurological Disorders and Stroke (NINDS), Bethesda, MD
# Radhakrishnan Padmanabhan, Ph.D., Georgetown University (GU), Washington D.C.
# Zika Virus causes congenital defects, including microcephaly and is associated with Guillain-Barre syndrome, eningoencephalitis and myelitis in infected adult. […] Using a target-based approach, we hope to establish a screening paradigm to uncover novel, cell-active NS2B-NS3 protease (Zika Virus) specific inhibitors from NCATS' collection of small molecules using qHTS.
# Four assay panel was created to identify potential Zika Virus inhibitors. Namely, (1) GU unlinked NS2B-NS3 AMC tagged protease qHTS, (2) GU unlinked NS2B-NS3 Rhodamine tagged protease qHTS, (3) NINDS linked NS2B-NS3 AMC tagged protease qHTS, (4) NINDS linked NS2B-NS3 Rhodamine tagged protease qHTS. Identified inhibitors were re-acquired and tested against secondary confirmatory, orthogonal, and counterscreens to exclude nonspecific inhibition.
# Early Translation Branch (ETB)
# National Center for Advancing Translational Sciences (NCATS), Rockville, MD
# National Institute of Health (NIH), Bethesda, Maryland […]
# For a follow-up assay, we adapted a high throughput orthogonal assay in 1536-well plate format to use the recombinant virus ZIKV-RLuc, in Vero cells. […] The luminescence signal was measured after 1-1.5 hrs exposure to substrate in ViewLux reader.
compound,measurement,setting,value
C[C@]12CC[C@@H]3c4ccc(OC(=O)N(CCCl)CCCl)cc4CC[C@H]3[C@@H]1CC[C@@H]2O,Potency,[1],inactive
same,outcome,[2],inactive
NCCc1ccc(O)cc1,outcome,[3],inactive
same,outcome,[4],inactive
same,outcome,[5],inactive
same,outcome,[6],inactive
same,outcome,[7],inactive
same,outcome,[8],inactive
same,outcome,[9],inactive
O=c1c(C2CC(c3ccc(-c4ccc(Br)cc4)cc3)Cc3ccccc32)c(O)sc2ccccc12 (stereo not given),Potency,[1],inactive
same,outcome,[2],inactive
CC(=O)OCC1=C(C(=O)O)N2C(=O)[C@@H](N)[C@H]2SC1,Potency,[10],inactive
O=C(Nc1ccc(Br)cc1)c1cc(Br)cc(Br)c1O,Potency,[1],23.4 µM (active)
same,outcome,[2],inactive
same,Potency,[10],8.29 µM (active)
